High-throughput results from PubChem.
Shown are actives, neighbours in structure and some others; about 0.65% of the full set was active somewhere.
Sa RN4220 lethal: growth inhibition of S. aureus RN4220, primary screen, OD600. 16 h. inhibition, % (no concentration beside the values). 330,000 tested, 0.33% active; in the data active means inhibition above about 85%
Sa ugtP lethal: growth inhibition of ugtP-null S. aureus, primary screen, RN4220 ugtP deletion, OD600. 16 h. growth inhibition, % (no concentration beside the values). 330,000 tested, 0.54% active. AID 1259309, 2017; in the data active means growth inhibition above about 68%
BJeLR lethal: MLPCN primary cell-based screen for lethality selective to Ras in HRASV12 cells | inhibition, % (test concentration not listed) | AID 1554, 2009 | BJeLR (HRASV12) viability, CellTiter-Glo ATP luminescence, 48 h | 300,000 tested, 0.17% active; in the data active means inhibition above about 50%
Each line names hits and unclear results; the compound was inactive in the other large screens.

O=C(Nc1ccccc1C(=O)Nc1nnc(C(F)(F)F)s1)c1ccccc1Cl	Sa RN4220 lethal 88.0, Sa ugtP lethal 89.8
O=C(Nc1ccc(F)cc1)NC1(C(=O)NCc2ccco2)CCCCC1	none
Cc1[nH]n(-c2ccccc2)c(=O)c1/C=N/Nc1nncc(-c2ccccc2)n1	BJeLR lethal 57 (no result: Sa RN4220 lethal, Sa ugtP lethal)
CN(C)/N=C/c1ccc(OC(=O)c2cccc([N+](=O)[O-])c2)cc1	none (no result: Sa RN4220 lethal, Sa ugtP lethal)
COc1ccccc1C1CC(=O)Oc2cc(C)c(Cl)c(C)c21 (stereo not given)	none (no result: BJeLR lethal)
Cc1ccc2nc(-c3ccc(NC(=S)NC(=O)C(C)C)cc3)sc2c1	none
COC(=O)Cn1c(=NC(=O)c2ccc([N+](=O)[O-])s2)sc2cc(Br)ccc21	Sa RN4220 lethal 99, Sa ugtP lethal 97
Cc1cc(C)cc(CSCC(=O)NN=C2CCCCCC2)c1	none
COc1cc(/C=C2\SC(=S)N(NS(=O)(=O)c3ccc(C)cc3)C2=O)ccc1O	Sa RN4220 lethal 86
COc1ccccc1NC(=O)CNC(=O)c1ccc(F)cc1	none
O=C(COC(=O)C1CC(O)CN1S(=O)(=O)c1ccc(Cl)cc1)c1cccc(Cl)c1 (stereo not given)	none
Cc1ccc(-c2cc3c(N=O)c4ccccc4c-3n[nH]2)cc1	BJeLR lethal 70
COc1cccc(-c2coc3c(C)c4oc(=O)c(CC(=O)O)c(C)c4cc23)c1	Sa RN4220 lethal 95, Sa ugtP lethal 99
O=C(CCn1c(=O)sc2ccccc21)NCCC1=CCCCC1	none
COc1cc(NC(=O)COC(=O)c2ccc3ccccc3n2)cc(OC)c1	none (no result: BJeLR lethal)
COc1cccc(C(=O)Nc2c(C)nn(-c3ccccc3)c2C)c1	none
Cc1ccc2nc(-c3ccc(NC(=S)NC4CC(C)(C)NC(C)(C)C4)cc3)sc2c1	Sa RN4220 lethal 100, Sa ugtP lethal 95
CCOc1ccc2oc(=O)cc(CN3CCN(C(=O)c4ccco4)CC3)c2c1	none
O=c1[nH]nc(-c2ccccc2)c2ccccc12	none
CCCCn1c(=O)c(C(=O)Nc2ncccc2C)c(O)c2ccccc21	Sa ugtP lethal 100.2
O=C(CC1CCCCC1)N=C1SC2CS(=O)(=O)CC2N1c1ccccc1 (stereo not given)	none
Cc1nn(-c2ccccc2)nc1C(=O)Nc1nnc(C(F)(F)F)s1	Sa ugtP lethal 86.3
O=C(N=C1SC2CS(=O)(=O)CC2N1c1ccc(Cl)cc1Cl)C1CCCO1 (stereo not given)	none
CCOC(=O)N=Nc1c(O)n(CC(=O)OC)c2ccccc12	none
CCc1ccc(NC(=O)Nc2c(C)n(C)n(-c3ccccc3)c2=O)cc1	none
O=C(O)c1ccc(CSc2nnc(COc3ccccc3)o2)cc1	none
C/C(CCc1oc2ccc(Br)cc2c1-c1ccc(C)o1)=N/O	none (no result: Sa RN4220 lethal, Sa ugtP lethal)
CC1CN(CCOc2ccc(F)cc2)CC(C)O1 (stereo not given)	none
COc1ccccc1-c1nnc2sc(-c3ccc(N(C)C)cc3)nn12	BJeLR lethal 53.1
CCc1cccc(CC)c1NC(=S)NCc1nc2ccccc2[nH]1	none
CCC(C)(C)c1ccc(OCCCC[n+]2ccccc2)c(C(C)(C)CC)c1	Sa RN4220 lethal 101, Sa ugtP lethal 100 (no result: BJeLR lethal)
CC1CCC(C(C)C)C(OC(=O)Cn2c(-c3ccc(F)cc3)[n+](C)c3ccccc32)C1 (stereo not given)	Sa RN4220 lethal 97, Sa ugtP lethal 100 (no result: BJeLR lethal)
Cc1ccc(-c2c(C(=O)NN=Cc3sccc3C)nnn2-c2nonc2N)cc1	Sa RN4220 lethal 94.0 (no result: BJeLR lethal)
Cc1cc(C)c2c(CN3CCCCC3)cc(=O)oc2c1	none
CCCCC(CC)COC1(c2ccccc2)OC(=O)c2ccccc21 (stereo not given)	Sa ugtP lethal 86
NNC(=O)CSCc1nc(-c2ccc(Cl)cc2)cs1	none
CCCCCCn1c(=O)c(C(=O)Nc2ncccc2C)c(O)c2ccccc21	Sa ugtP lethal 88.6
CC(=O)Nc1ccc(/C=N/Nc2nc3ccccc3[nH]2)cc1	BJeLR lethal 67 (no result: Sa RN4220 lethal, Sa ugtP lethal)
Cc1ccc(/C=N/Nc2nncc(-c3ccccc3)n2)o1	none (no result: Sa RN4220 lethal, Sa ugtP lethal)
CC(Cc1cnccn1)NCc1c(C(=O)N2CCCCCCC2)nc2ccc(Cl)cn12 (stereo not given)	none
CCN(CC)S(=O)(=O)c1ccc(N/N=C/c2ccc(O)cc2O)nc1	none (no result: Sa RN4220 lethal, Sa ugtP lethal)
CCN(CC)c1ccc(C=NNC(=O)c2cccc(S(=O)(=O)N3CCOCC3)c2)c(O)c1	none (no result: BJeLR lethal)
COc1ccc(-c2cnnc(NN=Cc3c(C)nn(-c4ccccc4)c3Cl)n2)cc1	none (no result: BJeLR lethal)
CCOC(=O)c1c(C)nc2sc3c(=O)n(-c4ccc(OC)cc4)cnc3c2c1-c1ccc(OC)cc1	none
Cc1[nH][nH]c(=O)c1C(c1c(C)[nH][nH]c1=O)c1cn(Cc2ccc(Cl)c(Cl)c2)c2ccccc12	Sa ugtP lethal 88
COC(=O)Cc1c(C)c2ccc(OC(C)C)cc2oc1=O	none
O=C1c2cccc3cccc(c23)C(=O)N1CCN1CCN(C(=S)Nc2ccc(Cl)cc2)CC1	none
O=C(NC1CCCCC1)c1cc(-c2ccc(Cl)cc2)on1	none
CCC1=Nc2cc(C(=O)NCCN3CCOCC3)ccc2Sc2ccc(C)cc21	none
C=CCNC(=S)/C(=C(/[O-])c1ccc([N+](=O)[O-])cc1)[n+]1ccccc1	none
